{"source": "ChEMBL document CHEMBL4513160", "about": "“CO-ADD screening of MMV (CH) - Small Polar Library”", "note": "Out of some 18,000 compounds screened, fewer than 10 showed an effect of 50% or more. These entries were drawn from the full list.", "data": [{"tested_on": "Pseudomonas aeruginosa", "assay": "Antibacterial activity against Pseudomonas aeruginosa PAO397 [PAO1 d(mexAB-oprM) d(mexCD-oprJ) d(mexEF-oprN) d(mexJKL) d(mexXY) d(opmH)] (CO-ADD:GN_211); MIC in CAMBH media using NBS plates, by OD(600)", "assay_type": "functional", "conditions": "Concentration 300 ug.mL-1, ASSAY_TEST Inhibition of Bacterial Growth, detection method Absorption (OD600), MEDIA CAMHB, plate type 384well, CORNING #3640, time 18 hr", "units": {"Inhibition": "%"}, "values": [{"molecule": "Cc1cc(C)cc(OCC(=O)N2CCNCC2)c1", "Inhibition": -0.07}, {"molecule": "CC(=O)N1CCCn2nc(-c3cccnc3)cc2C1", "Inhibition": 11.49}, {"molecule": "CN(C)c1ncccc1CNC(=O)COCC1CC1", "Inhibition": -2.02}, {"molecule": "COc1ccc(C(=O)N2C[C@@H](CO)[C@H](N(C)C)C2)cn1", "Inhibition": -8.8}, {"molecule": "NC(=O)C1CCN(C(=O)C2CCCO2)CC1", "note": "(configuration not stated)", "Inhibition": -13.49}, {"molecule": "CC1CCN(C(=O)NCCS(=O)(=O)C(C)(C)C)C1", "note": "(configuration not stated)", "Inhibition": 10.36}, {"molecule": "COc1ccc(-c2cncc(N)c2)cc1CO", "Inhibition": -5.49}, {"molecule": "Cc1cc(NC(=O)NCC2CCN(CCO)CC2)no1", "Inhibition": 13.32}, {"molecule": "CN(C)C(CNC1=NCCN1)c1ccsc1", "note": "(configuration not stated)", "Inhibition": -1.92}, {"molecule": "CN(c1ccc(O)cc1)S(=O)(=O)c1ccco1", "Inhibition": -8.79}, {"molecule": "Cn1ccnc1SCCNCC1(O)CNCCOC1", "note": "(configuration not stated)", "Inhibition": 1.72}, {"molecule": "CC(O)CCS(C)(=O)=O", "note": "(configuration not stated)", "Inhibition": 4.88}, {"molecule": "CC(CC(=O)N1CC[C@H](O)C1)c1cccc(F)c1", "note": "(some centres not stated)", "Inhibition": -15.14}, {"molecule": "CCNC(=O)COC(=O)c1cc(O)nc2ccccc12", "Inhibition": -1.47}, {"molecule": "CC1(C)C(=O)NCCN1S(=O)(=O)c1ccccc1", "Inhibition": -8.7}, {"molecule": "COCC(=O)Nc1cccc(CN2CCCC2)c1", "Inhibition": -2.77}, {"molecule": "O=C(NC1CC1)c1n[nH]c2ccccc12", "Inhibition": -5.33}, {"molecule": "CNC(=O)c1nc(-c2ccc(C(F)(F)F)cc2)no1", "Inhibition": 32.14}, {"molecule": "COC(=O)CN1CCCC1=O", "Inhibition": 5.23}, {"molecule": "CC(C)OCC(O)CN1CCc2ccc(O)cc2C1", "note": "(configuration not stated)", "Inhibition": -14.27}, {"molecule": "COC(=O)CNC(=O)CSc1nc(C)cc(C)c1C#N", "Inhibition": -8.27}, {"molecule": "Cc1ccccc1OCCN1CCC(C(N)=O)CC1", "Inhibition": 0.98}, {"molecule": "Nc1ccc(CN2CCN(CC(F)(F)F)CC2)cn1", "Inhibition": -9.81}, {"molecule": "O=C(c1cccc(-n2cccn2)n1)N1CCCC1", "Inhibition": 17.03}, {"molecule": "CC(=O)NC(C(=O)Nc1cccc(C)n1)C(C)C", "note": "(configuration not stated)", "Inhibition": -8.54}, {"molecule": "C=C(C)CN1CCC(NC(=O)NC2CC2)CC1", "Inhibition": -6.54}, {"molecule": "O=C(c1ccsc1)N1CCCN(c2cccnn2)CC1", "Inhibition": 0.34}, {"molecule": "CCc1cccc(S(=O)(=O)N2CC[C@H](N)C2)c1", "Inhibition": -15.97}, {"molecule": "COc1ccc(C(N)c2ccncc2)cc1", "note": "(configuration not stated)", "Inhibition": -28.12}, {"molecule": "CCCNC(=O)C1CCN(c2ncccc2C#N)CC1", "Inhibition": -18.27}, {"molecule": "NC1CCCN(c2noc(-c3ccccc3)n2)CC1", "note": "(configuration not stated)", "Inhibition": 0.95}, {"molecule": "CC(C)c1ccn(CC(=O)NC2CC2)n1", "Inhibition": 1.75}, {"molecule": "CCc1nnc(NCCS(=O)(=O)N(C)C)o1", "Inhibition": -4.82}, {"molecule": "CC1(C)CN(CC(O)C(F)(F)F)CCO1", "note": "(configuration not stated)", "Inhibition": 7.85}, {"molecule": "c1ccc2[nH]c(NCC3CCCO3)nc2c1", "note": "(configuration not stated)", "Inhibition": -27.33}, {"molecule": "c1nsnc1-c1nc(C2CCCO2)no1", "note": "(configuration not stated)", "Inhibition": -21.13}, {"molecule": "c1cnc2cc(-c3nc(C4CCOC4)no3)nn2c1", "note": "(configuration not stated)", "Inhibition": 18.33}, {"molecule": "CO[C@H]1CNCC1NC(=O)Cc1ccc(F)cc1F", "note": "(some centres not stated)", "Inhibition": 11.48}, {"molecule": "NC(=O)CN1CCC(NC(=O)c2cc(Br)c[nH]2)CC1", "Inhibition": 14.11}, {"molecule": "O=C(c1ccc(C2CCCNC2)cc1)N1CCSCC1", "note": "(configuration not stated)", "Inhibition": -23.58}, {"molecule": "CS(=O)(=O)CC1(CNc2cccc(C(F)(F)F)n2)CC1", "Inhibition": -21.2}, {"molecule": "O=C(NC(C1CCNCC1)[C@H]1C[C@H](O)C1)C1(CO)CC1", "note": "(some centres not stated)", "Inhibition": 10.73}, {"molecule": "COCCN(C)C(=O)Nc1cccc(C)n1", "Inhibition": -9.37}, {"molecule": "N#Cc1ncc(Cl)cc1Cl", "Inhibition": 28.39}, {"molecule": "O=C(c1ccc(Br)cn1)N1CCN(CCO)CC1", "Inhibition": 18.45}, {"molecule": "CCCOc1cccc(NCCCS(C)(=O)=O)c1", "Inhibition": 1.09}, {"molecule": "O=C(CNC(=O)N1CCC=C(Br)C1)N1CCCCC1", "Inhibition": -37.56}, {"molecule": "CN1CCN(C(N)=O)C(c2ccccc2)C1", "note": "(configuration not stated)", "Inhibition": 4.12}, {"molecule": "CC(C)CC(=O)NCc1ccnc(N2CCCC2)c1", "Inhibition": -20.17}, {"molecule": "CCC[C@H]1CN(C(=O)c2csc(NC)n2)C[C@@H]1N", "Inhibition": 2.64}, {"molecule": "CC(=O)N1CCN(c2ccc(CN)cc2)CC1", "Inhibition": -1.93}, {"molecule": "OCCCNc1cccc(Cl)c1-n1cccn1", "Inhibition": -33.42}, {"molecule": "CC(=O)NC1CCN(Cc2ccc(F)c(F)c2)CC1", "Inhibition": -27.6}, {"molecule": "O=C(CCc1ccccn1)NCCn1cccc1", "Inhibition": 9.1}, {"molecule": "NCc1nc2c(s1)CCCC2", "Inhibition": -13.62}, {"molecule": "COc1ccc2c(c1)[C@@H](O)CCC2", "Inhibition": -31.22}, {"molecule": "Cn1nc(C(=O)Nc2nc(CC(N)=O)cs2)ccc1=O", "Inhibition": 12.8}, {"molecule": "COc1nc(C)ccc1C#N", "Inhibition": 11.86}, {"molecule": "CC(CN)N(C)C(=O)c1ccccc1Br", "note": "(configuration not stated)", "Inhibition": 12.75}, {"molecule": "NC(=O)CCC1CCNCC1", "Inhibition": -8.79}, {"molecule": "CN(C)C1CCCN(C(=O)c2n[nH]c(N)c2Cl)CC1", "note": "(configuration not stated)", "Inhibition": -17.73}, {"molecule": "NCCN1C(=O)COc2ccccc21", "Inhibition": -12.94}, {"molecule": "Cc1cccc(CNCCS(=O)(=O)N2CCOCC2)c1", "Inhibition": -1.09}, {"molecule": "CN1CC[C@H]2CN(C(=O)CCCc3cn[nH]c3)C[C@H]21", "Inhibition": -2.24}, {"molecule": "O=C1CN(Cc2ncc[nH]2)CCN1C1CCCC1", "Inhibition": 2.49}, {"molecule": "CCC(C(=O)Nc1ccccc1)N1CCS(=O)(=O)CC1", "note": "(configuration not stated)", "Inhibition": 18.51}, {"molecule": "O=C(CCc1ccc2[nH]ccc2c1)N1CCOCC1", "Inhibition": -29.4}, {"molecule": "CCC(=O)N1CCCN(c2ccncc2Cl)CC1", "Inhibition": -2.88}, {"molecule": "CC(C)NC(=O)CNC(=O)c1cc2cc(F)ccc2[nH]1", "Inhibition": -6.73}, {"molecule": "Cc1ncccc1CN1CCCCC1(C)C(N)=O", "note": "(configuration not stated)", "Inhibition": -20.64}, {"molecule": "N#CCSCC(=O)NCc1ccccc1F", "Inhibition": -29.21}, {"molecule": "CC(O)CN(C)c1ncc(Br)cn1", "note": "(configuration not stated)", "Inhibition": -40.03}, {"molecule": "c1cn(-c2cc(N3CCSCC3)ncn2)cn1", "Inhibition": 8.05}, {"molecule": "COc1ccc(CNc2ccncc2F)cc1C#N", "Inhibition": -8.23}, {"molecule": "CN1N=C(C(=O)Nc2ccc(Cl)cn2)CCC1=O", "Inhibition": 8.23}, {"molecule": "NCC(=O)Nc1ccc2c(c1)CCC2", "Inhibition": -42.19}, {"molecule": "c1ccc(C/N=C2/CCCCCN2)nc1", "Inhibition": 23.32}, {"molecule": "CN1CCC(CN(C)Cc2cncs2)C1", "note": "(configuration not stated)", "Inhibition": 2.31}, {"molecule": "Cc1sc(S(N)(=O)=O)cc1N", "Inhibition": 7.68}, {"molecule": "NCc1cc2c([nH]c1=O)CCCC2", "Inhibition": 4.51}, {"molecule": "COc1cc(F)c(C(=O)N[C@@H]2CCNC[C@H]2O)c(F)c1", "Inhibition": 19.43}, {"molecule": "Cn1nc(C(F)(F)F)c(Cl)c1C(=O)N[C@@H]1CCNC1", "Inhibition": 31.11}, {"molecule": "COCCNC(=O)NCCc1ccc(C)c(OC)c1", "Inhibition": 7.38}, {"molecule": "CS(=O)(=O)N1CCCC(C(=O)Nc2cccnc2O)C1", "note": "(configuration not stated)", "Inhibition": 14.72}, {"molecule": "NC1CC(=O)c2ccccc21", "note": "(configuration not stated)", "Inhibition": 4.06}, {"molecule": "CC(C)c1nc(CN(CCO)Cc2nccn2C)co1", "Inhibition": -7.36}, {"molecule": "CC(C)c1cccc(S(=O)(=O)N2CCCC2CN)c1", "note": "(configuration not stated)", "Inhibition": -46.42}, {"molecule": "O=C(NCc1nnc2n1CCC2)Nc1cn[nH]c1", "Inhibition": 21.21}, {"molecule": "Cc1ccnc(NCCS(=O)(=O)NCC2CCC2)c1", "Inhibition": -18.59}, {"molecule": "CN1CCCC(CCN)C1", "note": "(configuration not stated)", "Inhibition": 8.27}, {"molecule": "N[C@@H]1CC[C@@H]1NC(=O)CCn1cc(Cl)cn1", "Inhibition": -25.34}, {"molecule": "CN1CCOC(C(=O)Nc2ncc(Cl)s2)C1", "note": "(configuration not stated)", "Inhibition": -8.17}, {"molecule": "CC(=O)NC(CC(=O)N1CCCC1)c1ccc(Cl)cc1", "note": "(configuration not stated)", "Inhibition": -24.39}, {"molecule": "Cc1cc(CO)ccc1N1CCOCC1", "Inhibition": 6.45}, {"molecule": "CC(=O)NCc1cn2c(C)cccc2n1", "Inhibition": -5.3}, {"molecule": "CCNc1ncc(C(=O)N[C@@H]2CC[C@@H](N)C2)cn1", "Inhibition": 21.83}, {"molecule": "Cc1ccc(NC(=O)NC2(CCO)CCOCC2)s1", "Inhibition": -4.26}, {"molecule": "Cc1ccc(C(=O)NCCNC(=O)c2ccco2)cc1", "Inhibition": -53.65}, {"molecule": "Cc1cc(C)n(-c2ccc(C(=O)NC(C)(C)C)cn2)n1", "Inhibition": 9.83}, {"molecule": "COCCNC(=O)CN1CCC2(CC1)OCCO2", "Inhibition": 24.44}, {"molecule": "Cc1c(NC(=O)c2cnccn2)cccc1C(N)=O", "Inhibition": 2.03}, {"molecule": "CCn1cnnc1CNC(=O)c1cccc(N(C)C)c1", "Inhibition": -1.56}, {"molecule": "COc1cc(CCCN)cc(OC)c1O", "Inhibition": 4.59}, {"molecule": "Nc1ncccc1CN1CCc2ccccc2CC1", "Inhibition": 7.61}, {"molecule": "CC(C)C(=O)NCc1ccnc(-n2cccn2)c1", "Inhibition": 10.08}, {"molecule": "COCCn1ccnc1CN1CCN(C)C(CO)C1", "note": "(configuration not stated)", "Inhibition": -3.82}, {"molecule": "Cc1csc(N2CCCN(C(=O)c3cnsn3)CC2)n1", "Inhibition": -3.72}, {"molecule": "N#Cc1ccc(OC2CCNC2)nc1", "note": "(configuration not stated)", "Inhibition": 1.63}, {"molecule": "NC1CCN(S(=O)(=O)C2CC2)CC1", "Inhibition": 17.98}, {"molecule": "CN(C)CCOC1CCNCC1", "Inhibition": 12.65}, {"molecule": "Cn1nc(C(=O)NCc2cc(Cl)ccn2)ccc1=O", "Inhibition": -9.69}, {"molecule": "COc1ccc(CC(C)=O)cn1", "Inhibition": 4.82}, {"molecule": "CC(CS(C)(=O)=O)NC(=O)C(C)(C)C", "note": "(configuration not stated)", "Inhibition": -7.14}, {"molecule": "Cc1ccc(CC(=O)N2CCC[C@H]2CO)cc1O", "Inhibition": 9.81}, {"molecule": "O=C(CCCc1nccs1)NCC(=O)N1CCCCC1", "Inhibition": -6.34}, {"molecule": "O=C(CN1CCCC1c1ccco1)N1CCOCC1", "note": "(configuration not stated)", "Inhibition": 18.12}, {"molecule": "OCc1ccncc1NCC1CCOCC1", "Inhibition": 8.94}]}]}
